# Reference: PubChem BioAssay AID1626 (SRMLSC, 2009)
# The campaign covered roughly 220,000 compounds. About 2,000 (0.91%) were called active. Inconclusive results (about 2%) are left out. A selection follows. Entries with a potency or affinity are not part of this list. A number with no mark means an inactive call. No stated cut-off is given here; in the data, inconclusive means inhibition above about 80% without an active follow-up result; inactive means below that; test concentration not stated here.
# Test: M. tuberculosis H37Rv growth inhibitors, H37Rv strain (AID 1626);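 further: bacteria incubated seven days before Alamar blue readout; 0% = bacteria only wells and 100% = bacteria with antibiotic wells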
# Settings: stronger effect = higher value, concentration not given here
row,SMILES,inhibition [%]
1,C[C@@H]1CC[C@]2(O[C@@H](CCO)C[C@@H](O)[C@@H]2O)O1,-6.09
2,Cc1nc2sc(C(c3cccc(F)c3)N3CCC(C)CC3)c(O)n2n1 (stereo unspecified),-7.23
3,O=S(=O)(c1ccc(Cl)c(S(=O)(=O)N2CCCC2)c1)N1CCCC1,-11.7
4,CC(=O)c1ccc(N2CCN(C(=O)C3(S(=O)(=O)c4ccc(Cl)cc4)CC3)CC2)cc1,1.33
5,Cc1cc(N2CCN(C)CC2)nc2ccc(NC(=S)N3CCCCC3)cc12,30.4
6,CN(C(=O)COc1ccc(S(=O)(=O)N2CCOCC2)cc1[N+](=O)[O-])C1CCS(=O)(=O)C1 (stereo unspecified),-7.08
7,COc1ccc(NC(=O)c2cccnc2N2CCOCC2)cc1,4.7
8,COc1ccccc1NC(=S)N(CCCN1CCOCC1)Cc1cccs1,-3.58
9,CCc1cccc2c(C(=O)COC(=O)c3ccc(O)cc3)c[nH]c12,2.75
10,O=C(COC(=O)c1ccc([N+](=O)[O-])s1)NCc1ccccc1,17.7
11,Cc1[nH]c2ccccc2c1C(=O)COC(=O)c1ccc([N+](=O)[O-])s1,99.3
12,CCc1cccc2c(C(=O)COC(=O)c3ccccc3)c[nH]c12,7.6
13,CCN(C(=O)CCCC(=O)N(CC)c1ccccc1)c1ccccc1,-1.06
14,Cc1cc(C)nc(SCC(=O)Nc2ccc(S(=O)(=O)Nc3onc(C)c3C)cc2)n1,-9.62
15,CC(C)(C)CN1CCNC(=O)C1CC(=O)N1CCN(c2ccccc2)CC1 (stereo unspecified),-2.51
16,O=C(NCc1cccc(C(F)(F)F)c1)c1cc(Cl)ccc1Cl,15
17,CC1=Nc2ccccc2/C1=C\c1nc(-c2ccc(F)cc2)oc1O,54.8
18,CC1=Nc2ccccc2/C1=C\c1nc(-c2ccccc2)oc1O,3.61
19,CC(C)(C)CC(C)(C)NC(=O)CSCC(=O)Nc1ccc2ccccc2c1,-8.35
20,O=C(CSCc1ccc(C(=O)O)cc1)Nc1ccc2ccccc2c1,35.7
21,CC(C)c1ccc(CNC(=O)CCc2ccccc2)cc1,6.15
22,O=C(O)CSCC(=O)NCc1ccccc1,-2.1
23,CCN(CC)C(=N)/C(C#N)=N/Nc1ccccc1,-13.5
24,Cn1cccc1C(=O)NC(=O)COC(=O)CNC(=O)c1ccc(Cl)cc1Cl,-13

row,SMILES,inhibition [%]
1,O=C(Cn1nc(C(F)(F)F)c2c1CCCC2)Nc1ccc2c(c1)OCO2,-0.66
2,CCOc1ccc(C2=NNC(c3cccnc3)=Nc3ccc(OC)cc32)cc1,1.63
3,N#CCCn1c(C(C#N)(CCC#N)CCC#N)nc2ccccc21,-2.99
4,COc1ccc(S(=O)(=O)N=C2C=C(C)C(=O)C(C)=C2)cc1,-5.5
5,COc1ccc(C(=O)ON=C2C=C(C)C(=O)C(C)=C2)cc1,-2.82
6,COc1cc(C(C(=O)NC(C)(C)C)N(Cc2ccc3c(c2)OCO3)C(=O)c2cnccn2)cc(OC)c1OC (stereo unspecified),-6.38
7,CCOC(=O)C[C@H]1c2ccccc2S(=O)(=O)N1c1cccc(OC)c1,-8.13
8,CC(=O)Nc1sc2c(c1CN1CCCC1)CCCC2,-3.09
9,CC(=O)Nc1sc2c(c1CN1CCN(C)CC1)CCCC2,-1.53
10,COc1cccc(C(=O)Nc2ccc(NC(C)=O)cc2)c1,-16.8
11,CC1CCCN(C(=O)Cn2cnc3c2c(=O)n(C)c(=O)n3C)C1 (stereo unspecified),10.5
12,CC1Cc2ccccc2N1C(=O)COC(=O)CNC(=O)c1ccc(Br)o1 (stereo unspecified),-10.5
13,Cc1cc(C(=O)OCC(=O)N2c3ccccc3CC2C)c(C)o1 (stereo unspecified),7.82
14,O=C(OCC(=O)N1CCCc2ccccc21)c1ccc(Cl)nc1,60.1
15,CC1Cc2ccccc2N1C(=O)COC(=O)c1cccnc1Cl (stereo unspecified),3.35
16,O=C(OCC(=O)N1CCc2ccccc21)c1cccnc1,-5.16
17,CC1Cc2ccccc2N1C(=O)COC(=O)c1ccc(O)cc1 (stereo unspecified),2.09
18,NC(=O)CC[C@@H]1NC(=O)[C@@H]2CCCN2C(=O)c2cc([N+](=O)[O-])cc(I)c2NCCCC[C@@H](C(=O)NC(CC(=O)O)C(N)=O)NC1=O (stereo partly specified),0.47
19,Cc1ccc(NC(=O)CSc2nnc(-c3n[nH]c4ccccc34)n2-c2ccccc2)c(C)c1,14.9
20,COc1ccc(Cl)cc1Nc1nc(C)cc(C)c1C(N)=O,-2.67
21,Cc1cc2c(sc3ccccc32)c(C)n1,5.03
22,CN1C(=O)C(=Cc2ccc(N3CCOCC3)o2)C(=O)N(C)C1=O,5.8
23,O=Cc1ccc(N2CCCC2)o1,46.4
24,O=C(Nc1cccc2ncccc12)C12CC3CC(CC(C3)C1)C2,-10

row,SMILES,inhibition [%]
1,Cc1ccccc1OCc1nnc(SCC(=O)NCc2ccccc2)n1C,2.63
2,Cc1ccccc1C(=O)NC1CCN(CC(=O)NCc2cccs2)CC1,2.61
3,COc1ccc(/C=C/C(=O)c2sc(-c3ccccc3)nc2C)cc1,6.03
4,Cc1ccc(N/C=C/C(=O)c2sc(-c3ccccc3)nc2C)cc1,3.94
5,COc1cc(S(=O)(=O)N2CCCCC2)ccc1NC(=O)Cc1ccccc1,-1.81
6,Cc1ccc(CNC(=O)COC(=O)c2cnc(C)cn2)cc1,0.26
7,COC1=C(Nc2ccc(OC)cc2)C(=O)c2ccccc2C1=O,8.34
8,COC1=C(Nc2ccccc2)C(=O)c2ccccc2C1=O,13.5
9,COc1cccc(-c2nc(-c3ccc(C(=O)O)cc3)no2)c1,-12.7
10,O=[N+]([O-])c1cc(CN2CCCC2)c2cccnc2c1O,-5.59
11,O=[N+]([O-])c1cc(CN2CCN(c3ccccc3)CC2)c(O)c2ncccc12,77.9
12,COc1ccc(NC(=O)C2C3CCC(C3)C2C(=O)O)cc1OC (stereo unspecified),6.44
13,COCCC(=O)Nc1ccc2c(c1)CN(C(=O)CCSC)CC2,3.42
14,CCn1c(CNc2ccccc2Cl)nnc1SCC(=O)NCc1ccccc1,-4.41
15,CCn1c(CNc2ccccc2Cl)nnc1SCCN1CCCCC1,-2.66
16,CCn1c(CNc2ccc(F)cc2)nnc1SCC(=O)Nc1ccc(OC)cc1,2.51
17,CCn1c(CNc2ccc(OC)cc2)nnc1SCC(=O)Nc1ccc(F)cc1,-10.9
18,Cc1ccc(NC(=O)CSc2nnc(Cc3ccccc3)o2)cc1,22.6
19,O=C(CSc1nnc(Cc2ccccc2)o1)Nc1ccccc1,-4.88
20,COCCN(C(=O)c1ccco1)C(C(=O)NC1CCCC1)c1cccs1 (stereo unspecified),0.07
21,CCOC(=O)c1sc(C)c(C(=O)NC2CCCCC2)c1N,4.33
22,CC(OC(=O)c1snc(C(=O)NC2CCCCC2)c1N)C(=O)NC(C)(C)C (stereo unspecified),39
23,CC(OC(=O)c1snc(C(=O)NC2CCCCC2)c1N)C(=O)NC1CCCCC1 (stereo unspecified),2.49
24,CCOC(=O)c1snc(C(=O)NC2CCCCC2)c1N,5.5

row,SMILES,inhibition [%]
1,COc1ccc(NC(=S)Nc2ccccc2F)c(OC)c1,-4.54
2,COC(=O)c1ccccc1NC(=O)C1CCCN(S(=O)(=O)c2ccc(OC)cc2)C1 (stereo unspecified),5.41
3,O=C(/C=C/c1ccccc1Cl)NCc1cccs1,2.96
4,O=C1CC(SCc2nc3ccccc3[nH]2)C(=O)N1c1ccc(F)c(Cl)c1 (stereo unspecified),-2.51
5,Cc1cccn2c(=O)c3cc(C(=O)NC(C)c4ccccc4)c(=N)n(CCCn4ccnc4)c3nc12 (stereo unspecified),48.6
6,CC1(C)C2CCC1(C)C(Nc1ccccc1)C2 (stereo unspecified),3.82
7,C=CC(=O)NC1CC2CCC1(C)C2(C)C (stereo unspecified),6.5
8,Cc1onc(-c2c(F)cccc2Cl)c1C(=O)N1CCN(c2ncccn2)CC1,3.2
9,COc1cc(CNn2c(C)n[nH]c2=S)cc(Br)c1OCc1ccc(F)cc1,6.01
10,CCOc1ccc(OCc2ccc(C(=O)N3CCOCC3)cc2)cc1,-3.72
11,CCOc1ccc(N=C(/C(C(=O)C(=O)N2CCOCC2)=C(/O)c2ccccc2)c2ccccc2)cc1,70.8
12,Nc1ccc(C(=O)c2cccs2)cn1,-5.69
13,O=C(c1ccccc1)c1cccs1,0.41
14,COc1ccc(-c2csc(NC(CO)c3nc4ccccc4n3CCCO)n2)cc1 (stereo unspecified),1.28
15,Cc1ccc(C(=O)Nc2nc(-c3cccnc3)cs2)o1,7.51
16,Cc1cc(-c2csc(NC(=O)c3cc4ccccc4o3)n2)c(C)n1C,-8.86
17,O=C(Nc1ccccn1)c1cc2ccccc2o1,9.27
18,Cc1ccc(-c2csc(NC(=O)c3ccc(C)o3)n2)cc1,10.4
19,CCCCn1nnnc1SCC(=O)N1CCOCC1,-13.6
20,Cc1[nH]nc2c1C(c1cccs1)C(C#N)=C(N)O2 (stereo unspecified),8.65
21,CC(O)[C@H]1CNC(=O)C(=O)N1CCC12CC3CC(CC(C3)C1)C2 (stereo partly specified),-0.53
22,CC(=O)Oc1ccc2oc(C)c(C(=O)N3CCOCC3)c2c1,-12.9
23,COc1ccc(OC)c(S(=O)(=O)Nc2ccc3oc4c(c3c2)C(=O)CCC4)c1,-4.7
24,COc1ccc(-n2c(O)c(C(C)=NCc3ccc4c(c3)OCO4)c(=O)[nH]c2=O)cc1,0.11
